Assay results as given in the supplement of paper PMC6658780.
Counter-ions that a name gives are not always drawn. ± gives the standard deviation of the averaged measurements.

test system: Escherichia coli ATCC BAA-2469; assay: percent growth inhibition of drug alone vs DMSO control; higher = more growth inhibition; details: antibiotic (0.125x MIC): none (0.1% DMSO); 7 µM
Procedure: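 Prestwick drugs tested at 20 uM and 7 uM with an antibiotic at 0.125x MIC (16 mg/L when MIC >128 mg/L) against E. coli ATCC BAA-2469 (NDM-1) in CAMHB, 384-well plates, duplicate runs. Percent growth inhibition was computed from OD600 (24 h minus 0 h) relative to DMSO wells. Drug + DMSO-only wells are also given. […]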

Structure (SMILES) | percent growth inhibition of drug alone [%]
C#C[C@]1(OC(C)=O)CC[C@H]2[C@@H]3CCC4=C[C@@H](OC(C)=O)CC[C@@H]4[C@H]3CC[C@@]21C [Ethynodiol diacetate] | -1.57 ± 7.4
CCCCNc1c(C(=O)OCC)c(C)nc2c1cnn2CC [Tracazolate hydrochloride] | 3.29 ± 0.5
Cc1cc(N)c2ccccc2[n+]1CCCCCCCCCC[n+]1c(C)cc(N)c2ccccc21 [Dequalinium dichloride] | 2.01 ± 0.53
C#C[C@]1(O)CC[C@H]2[C@@H]3CCC4=C(CCC(=O)C4)[C@H]3CC[C@@]21C [Norethynodrel] | 0.455 ± 0.56
N[C@@H]1CCCCN(c2c(F)cc3c(=O)c(C(=O)O)cn(C4CC4)c3c2Cl)C1 [Besifloxacin hydrochloride] | 3.86 ± 3.6
COc1ccc2c(c1)c(CC(=O)OCC(=O)O)c(C)n2C(=O)c1ccc(Cl)cc1 [Acemetacin] | 2.19 ± 1
NS(=O)(=O)c1cc2c(cc1C(F)(F)F)NC(Cc1ccccc1)NS2(=O)=O (stereo not given) [Bendroflumethiazide] | -1.67 ± 1.1
CCCCC(CC)CNC(=N)NC(=N)NCCCCCCNC(=N)NC(=N)NCC(CC)CCCC (stereo not given) [Alexidine dihydrochloride] | 102 ± 2
Clc1cccc(Cl)c1NC1=NCCN1 [Clonidine hydrochloride] | 0.913 ± 1.3
Oc1c(I)cc(Cl)c2cccnc12 [Clioquinol] | 11.8 ± 2.5
CCCCCCCCNC(C)C(O)c1ccc(SC(C)C)cc1 (stereo not given) [Suloctidil] | 7.25 ± 11
O=C1NCCN1c1ncc([N+](=O)[O-])s1 [Niridazole] | 19.9 ± 7.6
NC(=O)N/N=C/c1ccc([N+](=O)[O-])o1 [Nitrofural] | 5.6 ± 7.3
COc1cc(NS(=O)(=O)c2ccc(N)cc2)nc(OC)n1 [Sulfadimethoxine] | -0.418 ± 1.2
Nc1nc(F)nc2c1ncn2[C@@H]1O[C@H](CO)[C@@H](O)[C@@H]1O [Fludarabine] | 23 ± 20
Cc1c(OCC(F)(F)F)ccnc1C[S+]([O-])c1nc2ccccc2[nH]1 (stereo not given) [Lansoprazole] | 2.04 ± 3.3
OCCN1CCN(CCCN2c3ccccc3Sc3ccc(C(F)(F)F)cc32)CC1 [Fluphenazine dihydrochloride] | 1.91 ± 1.5
CC1CS(=O)(=O)CCN1/N=C/c1ccc([N+](=O)[O-])o1 (stereo not given) [Nifurtimox] | 1.01 ± 1.2
O=C(O)CN(CCN(CC(=O)O)CC(=O)O)CCN(CC(=O)O)CC(=O)O [Pentetic acid] | 0.0597 ± 2.1
Oc1c(Cl)cc(Cl)c2cccnc12 [Chloroxine] | 13.1 ± 9.1

same assay, conditions: antibiotic (0.125x MIC): none (0.1% DMSO); 20 µM

Structure (SMILES) | percent growth inhibition of drug alone [%]
C#C[C@]1(OC(C)=O)CC[C@H]2[C@@H]3CCC4=C[C@@H](OC(C)=O)CC[C@@H]4[C@H]3CC[C@@]21C [Ethynodiol diacetate] | -0.574 ± 3.8
CCCCNc1c(C(=O)OCC)c(C)nc2c1cnn2CC [Tracazolate hydrochloride] | -0.173 ± 5.2
Cc1cc(N)c2ccccc2[n+]1CCCCCCCCCC[n+]1c(C)cc(N)c2ccccc21 [Dequalinium dichloride] | 12.5 ± 11
C#C[C@]1(O)CC[C@H]2[C@@H]3CCC4=C(CCC(=O)C4)[C@H]3CC[C@@]21C [Norethynodrel] | 5.02 ± 3.1
COc1ccc2c(c1)c(CC(=O)OCC(=O)O)c(C)n2C(=O)c1ccc(Cl)cc1 [Acemetacin] | 1.2 ± 0.59
NS(=O)(=O)c1cc2c(cc1C(F)(F)F)NC(Cc1ccccc1)NS2(=O)=O (stereo not given) [Bendroflumethiazide] | -1.13 ± 2.1
CO[C@H]1/C=C/O[C@@]2(C)Oc3c(C)c(O)c4c(O)c(c(/C=N/N5CCN(C6CCCC6)CC5)c(O)c4c3C2=O)NC(=O)/C(C)=C\C=C\[C@H](C)[C@H](O)[C@@H](C)[C@@H](O)[C@@H](C)[C@H](OC(C)=O)[C@@H]1C [Rifapentine] | 112 ± 10
CCCCC(CC)CNC(=N)NC(=N)NCCCCCCNC(=N)NC(=N)NCC(CC)CCCC (stereo not given) [Alexidine dihydrochloride] | 112 ± 12
Clc1cccc(Cl)c1NC1=NCCN1 [Clonidine hydrochloride] | 3.75 ± 2.2
CCCCCCCCNC(C)C(O)c1ccc(SC(C)C)cc1 (stereo not given) [Suloctidil] | 10.4 ± 16
NC(=O)N/N=C/c1ccc([N+](=O)[O-])o1 [Nitrofural] | 32.1 ± 18
COc1cc(NS(=O)(=O)c2ccc(N)cc2)nc(OC)n1 [Sulfadimethoxine] | -0.552 ± 0.63
Nc1ncn(C2OC(CO)C(O)C2O)c(=O)n1 (stereo not given) [Azacytidine-5] | 111 ± 10
Nc1nc(F)nc2c1ncn2[C@@H]1O[C@H](CO)[C@@H](O)[C@@H]1O [Fludarabine] | 59.1 ± 4.9
Cc1c(OCC(F)(F)F)ccnc1C[S+]([O-])c1nc2ccccc2[nH]1 (stereo not given) [Lansoprazole] | 4.77 ± 4.3
OCCN1CCN(CCCN2c3ccccc3Sc3ccc(C(F)(F)F)cc32)CC1 [Fluphenazine dihydrochloride] | 3.64 ± 1.5
CC1CS(=O)(=O)CCN1/N=C/c1ccc([N+](=O)[O-])o1 (stereo not given) [Nifurtimox] | 1.15 ± 4.3
O=C1OCCN1/N=C/c1ccc([N+](=O)[O-])o1 [Furazolidone] | 115 ± 13
O=C(O)CN(CCN(CC(=O)O)CC(=O)O)CCN(CC(=O)O)CC(=O)O [Pentetic acid] | 0.251 ± 0.41
Oc1c(Cl)cc(Cl)c2cccnc12 [Chloroxine] | 102 ± 8
